The results in this text go back to PubChem BioAssay AID1259415 (National Center for Advancing Translational Sciences (NCATS), 2018).

The whole screen tested about 410,000 compounds, of which about 18,000 (4.4%) were called active. Not shown: some 7% with an inconclusive outcome. This excerpt belongs to a sample that is enriched for actives. Unmarked numbers belong to inactive results. Rule as the data show it: active = activity change below about -60%; inconclusive = no clear call, values can overlap the other calls; inactive = above about -39%.
% is scaled to controls: 0 for no effect and ±100 for the full control effect.

This experiment is described as follows: qHTS Assay for inhibitors of the human cytomegalovirus (HCMV). As to conditions: HFF cells, HCMV-luciferase reporter, 72 h; at 57.5 µM; active compounds read low. An outline of the steps:
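Compounds were evaluated in HFFs infected with an HCMV luciferase reporter virus (MOI 1 PFU/cell). Luciferase in lysates collected 72 h post infection served as the replication measure.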
(In general: In qHTS, concentration-response curves come from the screen itself.)
Consider `COC1=CCC2([N+](=O)[O-])CN(CC(=O)O)CC1([N+](=O)[O-])C2` (stereo unspecified), for which the activity change, negative = inhibition is -16.1%.
For `O=C1c2cccc3c([N+](=O)[O-])ccc(c23)C(=O)N1CC1CCCO1` (stereo unspecified), the activity change, negative = inhibition is -82.1% (active).
`Cc1cc(NC(=O)CCC(=O)N(c2cccc(F)c2)C(C(=O)NC2CCCC2)c2ccncc2)no1` (stereo unspecified): the activity change, negative = inhibition is -19.9%.
Regarding `FC(F)(F)c1cccc(-c2cnc3ccccc3n2)c1`, the activity change, negative = inhibition is 32.3%.
To `CN(c1ccccc1)c1nc(N)c([N+](=O)[O-])c(NCc2ccco2)n1` belongs -22.9%; to `COc1ccc(-c2nc3sc(CCNC(=O)C(C)(C)C)c(C)n3n2)cc1`, -21.2%; to `CC(=O)Nc1ccc(S(=O)(=O)N2CCN(CCCOc3cc(C)ccc3C)CC2)cc1`, -65.9% (active).
Turning to `COc1cc2[nH]c(=O)n(Cc3ccc(C(=O)NCc4ccc(C)cc4)cc3)c(=O)c2cc1OC`, the activity change, negative = inhibition is -0.48%.
On to `COc1cccc(-n2ccn(CC(=O)NCc3ccc(C)cc3)c(=O)c2=O)c1`, for which the activity change, negative = inhibition is -17.1%.
In the case of `CCc1ccccc1NC(=O)CSc1nc(C)c(C(=O)Nc2ccccc2)c(-c2ccc(Cl)cc2)c1C#N`, the activity change, negative = inhibition was -35.3%.
On to `OC(CNCC1CCCO1)Cn1c2ccc(Br)cc2c2cc(Br)ccc21` (stereo unspecified), for which the activity change, negative = inhibition is 2.12%.
On to `CCn1c(CN2CCC(C)CC2)nc2cc(NC(=O)c3ccccc3[N+](=O)[O-])ccc21`, for which the activity change, negative = inhibition was -37.4%.
As for `CN1CCN(Cc2ccc(OC(F)(F)F)cc2)CC1`, the activity change, negative = inhibition is -3.19%.
To `CN(CC(=O)O)S(=O)(=O)c1ccc2oc3ccccc3c2c1` belongs -8.55%; to `Cc1ccc(Oc2cc(NC(=O)CCCn3nc(C)c([N+](=O)[O-])c3C)cc([N+](=O)[O-])c2)cc1`, 3.84%.
Turning to `CC(C)(C)C(=O)c1c(N)[nH]c(C(=O)c2ccccc2)c1-c1ccc(F)cc1`, the activity change, negative = inhibition was -5.27%.
Regarding `CC1(C(=O)OCC(=O)Nc2ncc(Cl)cc2Cl)CC1(Cl)Cl` (stereo unspecified), the activity change, negative = inhibition was -27.2%.
To `COc1cc(Br)c(-c2sc(Nc3ccccc3)n[n+]2-c2ccccc2)cc1OC` belongs 25.2%; to `CCS(=O)(=O)N1CCC(N2CCN(c3ccccc3)CC2)CC1`, 12.5%.
To `C/C(=N\NC(=O)NC1CCCCC1)c1ccc(OC(F)F)cc1OC(F)F` belongs -36.3%.
`C=CCN1C(=O)N(Cc2ccccc2)c2ccccc2S1(=O)=O`: the activity change, negative = inhibition was 8.55%.
To `CC12CCC3C(CCC4CC(=O)CCC43C)C1CC(=NO)C2=O` (stereo unspecified) belongs 16.3%; to `O=C1CC(c2nnc(Cc3ccc(Cl)cc3)o2)CN1c1ccccc1` (stereo unspecified), -4.62%; to `COC(=O)CNC(c1ccccc1Cl)c1cc(Br)ccc1NC(=O)CCN1CCOCC1` (stereo unspecified), -21.3%.
`O=C(NCCc1ccc(Cl)cc1)c1ccc2c(c1)N(Cc1ccc(F)cc1)C(=O)CS2`: the activity change, negative = inhibition is 2.62%.
Regarding `CCOC(=O)C1CN(S(=O)(=O)c2ccc(OC)cc2)c2cc(Cl)ccc2O1` (stereo unspecified), the activity change, negative = inhibition was -61.8% (active).
As for `CCc1n[nH]c(=S)n1/N=C/c1c[nH]c2ccc(Br)cc12`, the activity change, negative = inhibition is -6.5%.
To `COc1ccc(-c2cc(C(=O)N3CCN(c4ccc(F)cc4)CC3)no2)cc1` belongs -76% (active); to `CN(CCc1cnn(C)c1)Cc1cn(C)nc1-c1ccccc1F`, 5.69%; to `O=C(CSc1nc2ccccc2o1)N1CCN(c2ccc(Cl)cc2)CC1`, -0.478%.
Regarding `O=C(Cc1ccccc1)Nc1sc2c(c1C(=O)Nc1ccc(Br)cc1)CCC2`, the activity change, negative = inhibition is 5.03%.
For `COc1ccccc1CNC(=O)c1ccc(CS(=O)c2ccccc2Cl)o1` (stereo unspecified), the activity change, negative = inhibition was 9.25%.
The result for `CN(C1CCS(=O)(=O)C1)S(=O)(=O)c1ccc2ccccc2c1` (stereo unspecified) reads -24.3%; that for `Cc1ccccc1NC(=O)c1cc2c([nH]c1=O)CC(C)(C)CC2=O`, 43%; that for `O=c1[nH]c2cc(Br)ccc2n2cccc12`, -16.7%.
Regarding `COC(=O)c1cnc(Nc2cc(C)ccc2OC)c2ccccc12`, the activity change, negative = inhibition is -31.5%.
On to `COC(=O)[C@@H]1[C@@H](CO)[C@@H]2Cn3c(ccc(Br)c3=O)[C@H]1N2C(=O)c1cnccn1`, for which the activity change, negative = inhibition is 13.3%.
To `Cc1ccc(C(=O)NC(=S)Nc2ccc(N3CCOCC3)cc2)cc1` belongs -103% (active); to `CCc1cc2c(-c3ccccc3)cc(=O)oc2c2c1OCN(Cc1ccc(C)cc1)C2`, 0.791%; to `Cc1ccc(S(=O)(=O)NNC(=O)/C=C/c2cccc(F)c2)cc1`, -26.4%.
To `COc1ccc(CCNC(=O)CCCn2c(=O)c3ccccc3n(Cc3ccc(C)cc3)c2=O)cc1OC` belongs 8.21%; to `Fc1ccc(OCc2nn3c(Cn4nnc5ccccc54)nnc3s2)cc1`, -1.96%; to `CCN(Cc1ccncc1)C(=S)Nc1ccccc1C`, 2.81%.
For the compound `COCCCNC(=O)c1ccc(NC(=O)c2nsc3ccccc23)cc1`, the activity change, negative = inhibition was 114%.
Turning to `COc1cc(/C=C/C(=O)O)cc(S(=O)(=O)Nc2ccccc2SC)c1OC`, the activity change, negative = inhibition was -14.9%.
Consider `CCOc1ccc(C(CCc2ccccc2)NC(=O)c2ccc(OC)c(OC)c2)cc1OCC` (stereo unspecified), for which the activity change, negative = inhibition is 37%.
With `COc1ccccc1NC(=O)c1oc2ccccc2c1NC(=O)C(C)C`, the activity change, negative = inhibition is 0.436%.
Consider `COc1ccc(CNc2nc(-c3ccc(Cl)cc3)cc(C(F)(F)F)n2)cc1`, for which the activity change, negative = inhibition is -7.09%.
The result for `CCC(=O)N1CCc2cc(S(=O)(=O)NC(Cc3ccccc3)C(=O)NCc3ccccc3)ccc21` (stereo unspecified) reads -22.7%; that for `COc1ccc(-c2c(C#Cc3ccccc3)c3ccccc3n2C)cc1`, -78.4% (active); that for `COc1ccc(OC)c(-c2nc(C(N)=O)c3c(n2)n(-c2ccc4c(c2)OCO4)c(=O)n3C)c1`, 3.83%.
On to `COc1ccc(S(=O)(=O)c2c(Nc3ccc(C)cc3)sc(C(=O)c3ccc(C)cc3)c2N)cc1`, for which the activity change, negative = inhibition is -10.2%.
`CCOc1ccc(NS(=O)(=O)c2ccc(N)cc2)nn1`: the activity change, negative = inhibition is -10.2%.
Take `CCOc1ccc(C2C(C(=O)Nc3ccc(Cl)cc3)=C(C)Nc3nc(C(F)(F)F)nn32)cc1` (stereo unspecified): the activity change, negative = inhibition was -84.1% (active).
To `CNS(=O)(=O)c1ccc2c(c1)[nH]c(=S)n2C` belongs -5.5%; to `N#CCc1ccc(NC(=O)c2ccccc2C(=O)Nc2ccc(CC#N)cc2)cc1`, -72.2% (active); to `COc1cccc(C(=O)NCC(=O)OCc2cc(=O)n3ccsc3n2)c1`, 8.23%.
Regarding `CCc1cccc(C)c1Nc1c(-c2ccc(N(C)C)cc2)nc2ncccn12`, the activity change, negative = inhibition was -14.5%.
Turning to `COc1ccc(C)cc1NC(=O)c1[nH]c(C)c(C(C)=O)c1C`, the activity change, negative = inhibition is 106%.
To `CCOC(=O)C1=C(c2ccccc2)N=C2SCC(=O)N2C1c1ccc(O)c(OC)c1` (stereo unspecified) belongs 9.04%; to `COc1ccccc1N1CCN(c2ncnc3onc(-c4ccc(F)cc4)c23)CC1`, -11.8%.
With `O=C(CSc1nn(-c2ccc(F)cc2)c(=S)s1)NC1CCS(=O)(=O)C1` (stereo unspecified), the activity change, negative = inhibition was -34.3%.
The result for `CNc1nc(SC)nc(N(C#N)CC(=O)OC)n1` reads 81.6%.
As to `Cc1ccc(CN2CCC(CNC(=O)c3cnn(-c4ccc(C)cc4)c3C3CCN(C(=O)OC(C)(C)C)CC3)CC2)cc1`, the activity change, negative = inhibition is 0%.
For `COc1ccc(-c2cc(C(F)(F)F)nc(SCC(=O)N(C)Cc3ccccc3)n2)cc1OC`, the activity change, negative = inhibition was -16.1%.
In the case of `O=C(CC1N=C2c3ccccc3N=C(SCc3cccc(Cl)c3)N2C1=O)NCc1ccc2c(c1)OCO2` (stereo unspecified), the activity change, negative = inhibition was -15.6%.
Consider `CN(C(=O)CSc1nc2ccccc2n1Cc1ccccc1C#N)c1ccccc1`, for which the activity change, negative = inhibition was -3.45%.
On to `COc1cc(Cl)c(C)cc1NC(=O)COC(=O)c1cc(SC)ccc1Cl`, for which the activity change, negative = inhibition is 4.92%.
For the compound `CC1Oc2ccccc2N(Cc2cccnc2)C1=O` (stereo unspecified), the activity change, negative = inhibition is 49.3%.
As for `CCOc1ccc(C2C3=C(CCCC3=O)N(CC(=O)O)C3=C2C(=O)CCC3)cc1`, the activity change, negative = inhibition is -23.6%.
On to `CCN(CC)c1ccc(C(=O)NNC(=O)CCc2nc3ccccc3c(=O)[nH]2)cc1`, for which the activity change, negative = inhibition was -64.9% (active).
`O=C(CCl)N(Cc1cccc([N+](=O)[O-])c1)c1cccc(Cl)c1`: the activity change, negative = inhibition is -99.6% (active).
Regarding `Cc1cccc(NS(=O)(=O)c2ccc(C)c(C(=O)NCC(c3ccccc3)N(C)C)c2)c1` (stereo unspecified), the activity change, negative = inhibition is -101% (active).
As for `CN(C)CCCN(C(=O)c1ccc(S(=O)(=O)N2CCCCCC2)cc1)c1nc2ccc(Br)cc2s1`, the activity change, negative = inhibition was -66.2% (active).
As to `CC(=O)Nc1ccc(-c2csc(NC(=O)Nc3ccccc3)n2)cc1`, the activity change, negative = inhibition was -99.1% (active).
Turning to `COc1ccc(CCNC(=O)CCCn2c(=O)c3ccccc3n(Cc3ccc(F)cc3Cl)c2=O)cc1OC`, the activity change, negative = inhibition was 12.1%.
The result for `CC1(C)C(=O)CCC2(C)C1=CCC1C2C(=O)CC2(C)C1CCC2(O)C(=O)CO` (stereo unspecified) reads -4.43%.
Take `CCOC(=O)c1ccc(NC(=O)CCS(=O)(=O)c2ccc(C)cc2)cc1`: the activity change, negative = inhibition is 0%.
The result for `CCC(c1nc2ccccc2[nH]1)n1c(=O)c(-c2cccs2)nc2ccccc21` (stereo unspecified) reads -2.85%; that for `CCCCc1c(-c2ccc(Br)cc2)ncn1CCc1ccccc1OC`, -102% (active).
Turning to `COc1ccc2c(CNCCc3ccccc3C)c(C(=O)O)n(Cc3ccccc3C)c2c1`, the activity change, negative = inhibition was -9.03%.
Take `Cn1c(=O)oc2cc(S(=O)(=O)CCC(=O)NCCc3ccc(Cl)cc3)ccc21`: the activity change, negative = inhibition was 11.3%.
As for `COC(=O)[C@]12C[C@H](CC(=O)NCCC(C)C)C(=O)N(CCc3ccc(OC)c(OC)c3)C1=C[C@H](C(C)(C)C)O[C@@H]2C`, the activity change, negative = inhibition was 13.1%.
`COc1ccc(NC(=O)c2ccc3oc(=O)c(S(=O)(=O)c4ccc(F)cc4)cc3c2)c(OC)c1`: the activity change, negative = inhibition is 10.2%.
`CC(=O)Nc1ccc(NC(=O)CC2CCCC2)cc1`: the activity change, negative = inhibition was -33.3%.
To `CCc1ccccc1N(C)C(=O)C1CCCN(c2ncnc3onc(-c4ccc(F)cc4)c23)C1` (stereo unspecified) belongs 6.75%.
